# A selection: hits, their analogues and other compounds. The true share with any hit is near 3.5%.
# Anthrax LF prot – Bacillus anthracis LF protease inhibitors, primary screen, biochemical, multiplex microsphere, MLPCN library; inhibition, % at 10 µM; 0.12% of 360,000 active; Lethal factor (Bacillus anthracis), P15917; multiplex microsphere protease cleavage assay; also: plate controls were buffer without enzyme for full effect and enzyme alone for no effect
# BoNT A protease – BoNT/A light chain protease inhibitors, primary screen, biochemical, flow cytometry, MLPCN library | 0.17% of 360,000 active | Botulinum neurotoxin type A light chain protease (Clostridium botulinum A str. ATCC 3502) | inhibition, % at 10 µM | multiplex microsphere protease substrate cleavage; also: plate controls were buffer without enzyme for full effect and enzyme alone for no effect
# Bead autofluor – flagged as autofluorescent in microsphere protease counterscreen. fluorescence intensity (no concentration beside the values). 3.1% of 360,000 active. compound autofluorescence counterscreen, microsphere flow cytometry; stronger effect = higher value. AID 624483; in the data active = fluorescence intensity above about 16000; inconclusive = no clear call, values can overlap the other calls
# BoNT F protease – BoNT/F light chain protease inhibitors, primary screen, biochemical, flow cytometry, MLPCN library. 0.22% of 360,000 active. Multiplex microsphere protease cleavage assay. Botulinum neurotoxin type F light chain protease (Clostridium botulinum). inhibition, % at 10 µM. AID 588497, 2011; in the data active = inhibition above about 35%, passing the limit was not always enough; inconclusive = no clear call, values can overlap the other calls; also: plate controls were buffer without enzyme for full effect and enzyme alone for no effect
# * marks the source's active call; other numbers are inactive results; ? = inconclusive. Rule as the data show it, unless noted: active = inhibition above about 30%; inconclusive = no clear call, values can overlap the other calls; inactive = below that.
SMILES,Anthrax LF prot,BoNT A protease,Bead autofluor,BoNT F protease
C#CC(CC)(CC)NC(=O)/C=C/C(=O)O,32*,1,?,?
COc1cccc(-c2nc(-c3ccc(NC(=O)Cc4ccccc4OC)cc3)no2)c1,0,0,2236,-4
C=CCn1c(SCC(=O)Nc2ccc(Br)cc2)nc(O)cc1=O,-4,0,3765,2
Cn1c(=O)c2cc(NC(=O)CCc3cccnc3)ccc2n1Cc1ccc(F)cc1,-1,0,3629,-10
COCCNC(=O)CSc1nc2ccccc2c(=O)n1CCCC(=O)NCc1ccccc1,-4,?,22634*,1
O=C(NCCCn1ccnc1)c1ccccc1Br,5,0,3273,-13
O=C(OCCCN=C1NS(=O)(=O)c2ccccc21)c1ccccc1F,-11,3,20170*,4
COc1ccccc1C(=O)NCCCn1cc(Br)c(C)n1,3,?,18046*,-3
O=S1(=O)CC(N2CCN(CCO)CC2)CN1Cc1cn(Cc2ccccc2C(F)(F)F)nn1 (centres undefined),8,0,6105,6
CCS(=O)(=O)Nc1cccc(C2=NN(S(C)(=O)=O)C(c3ccccc3)C2)c1 (centres undefined),0,-1,7796,8
Cc1oc(-c2cccc(Cl)c2)nc1CN1CCC(C(=O)N2CCN(c3ccccn3)CC2)CC1,-6,-1,6634,-1
COC1=NS(=O)(=O)c2ccccc21,0,0,2274,0
O=C(Cn1nnc2ccccc2c1=O)N[C@@H](Cc1ccccc1)C(=O)O,-2,0,3487,0
CCN(CC)CCn1c(NCc2ccco2)nc2ccccc21,-1,-4,21505*,-8
Cc1ccnc(N2CCCC(C(=O)NCc3cccs3)C2)n1 (centres undefined),-5,0,3588,21
Cc1ccc(CN(C)C(=O)c2ccccc2Oc2ccccc2)o1,-2,3,21202*,5
O=S(=O)(c1ccc(Br)s1)N1CCC(Cc2ccccc2)CC1,-2,1,23471*,0
CC(C)Oc1ccc(C(=O)NCC(=O)N2CCN(S(=O)(=O)/C=C/c3ccccc3)CC2)cc1,-2,0,2972,-4
COC(=O)c1c[nH]n2c(=O)cc(C)nc12,-3,-1,23157*,-4
COc1cccc(S(=O)(=O)N(C)C[C@H]2OCc3cnnn3CCCC(=O)N([C@@H](C)CO)C[C@@H]2C)c1,5,0,3704,4
O=C(NNC(=O)c1ccccc1Br)c1ccc(SCC2CCCO2)c([N+](=O)[O-])c1 (centres undefined),-1,4,21390*,6
COc1ccc(CCCc2nnc(SCC(=O)Nc3cc(C)c(C)cc3Br)o2)cc1,-1,-1,21054*,-4
COc1ccc(NS(=O)(=O)c2cccc3cccnc23)cc1,3,1,6368,-1
CCCSCCCNC(=O)Cn1c(=O)c2cccn2c2ccccc21,4,-1,3611,-11
O=C(NCc1ccccc1Br)c1ccncc1,-2,-4,6789,-9
SMILES,Anthrax LF prot,BoNT A protease,Bead autofluor,BoNT F protease
COc1c(OC(C)=O)ccc(/C=C/c2ccc3ccccc3n2)c1[N+](=O)[O-],1,-1,23285*,-6
CC(Sc1nc2ccccc2[nH]1)C(=O)O (centres undefined),1,1,23428*,5
Cn1nnnc1SCC(=O)Nc1nc2c(F)c(F)c(F)cc2s1,-5,0,3415,-2
Cc1nc(SCC(=O)c2ccc(F)cc2)n[nH]1,0,1,21307*,2
CCCCN(CCCC)CC1OCc2ccccc2CO1,2,-1,20889*,-1
O=C(c1ccccc1)c1cnc(Nc2ccccc2Cl)s1,-5,4,21405*,-3
Cc1ccc2c(c1)C(c1ccccc1)CC(=O)O2 (centres undefined),-13,-8,4257,?
Cc1ccc(-c2noc(CSc3nnc(Cc4cccs4)n3-c3ccccc3)n2)cc1,1,-1,6099,0
COC(=O)Cc1cc(=O)[nH]c(/N=C(\N)Nc2ccc(C)cc2C)n1,6,0,3049,5
CCn1c(O)c(C=C2N=c3ccccc3=N2)sc1=S,10,13,4186,6
COc1ccc(-n2c(=O)c3c4c(sc3n3cnnc23)CC(C)CC4)cc1 (centres undefined),-3,0,15907,-3
COc1ccc(Cn2c(=O)oc3ccc(C)cc32)cc1OC,-1,0,22068*,2
Nc1nonc1-c1noc(CCCOc2ccc(Cl)cc2Cl)n1,-2,?,22747*,-2
O=C(Nc1ccc(S(=O)(=O)N2CCCc3ccccc32)cc1)C1CCCO1 (centres undefined),-3,-6,17480*,-3
Cc1nn(-c2cc(N3CCCCCC3)ccc2[N+](=O)[O-])c(=O)c2ccccc12,1,?,23118*,-2
CCCCn1c(N)c(N(CCOC)C(=O)c2nn(CC)c(=O)c3ccccc23)c(=O)[nH]c1=O,-1,6,?,-2
CC(=O)c1ccccc1NC(=O)COC(=O)CN1C(=O)C2CCCCC2C1=O (centres undefined),-3,2,5103,-10
CCOC(=O)c1oc2ccccc2c1NC(=O)c1cccc(OC)c1,-1,1,22777*,-1
CCOC(=O)c1sc(=S)n(-c2cc(OC)ccc2OC)c1N,0,0,2436,-8
c1ccc(-c2nn3c(Cn4nnc5ccccc54)nnc3s2)nc1,-6,0,5692,-5
O=C(Nc1ccccc1)c1cccnc1N1CCCC1,-5,?,17182*,-7
CN(Cc1ccc(C(C)(C)C)cc1)C(=O)c1ccc2c(=O)n3c(nc2c1)CCC3,-2,-2,5771,-2
CCCc1ncc(C(=O)c2ccc(OC)cc2)n1C,-1,-3,24262*,-5
O=C1CCN(c2ncccc2[N+](=O)[O-])CC1,-2,0,4339,-4
COc1ccc2c(c1)O/C(=C\c1sccc1C)C2=O,1,12,2448,40*
SMILES,Anthrax LF prot,BoNT A protease,Bead autofluor,BoNT F protease
O=C(CSc1nc2ccccc2c(=O)n1CC1CCCO1)N1CCN(c2ccccc2)CC1 (centres undefined),-1,2,21377*,2
COc1ccc(Cc2nnc(SCC(=O)NC(C)c3ccccc3)o2)cc1 (centres undefined),1,2,22651*,1
CCN(CC)C(c1ccc(C)cc1)c1nnnn1C1CCCCC1 (centres undefined),-7,0,10419,3
Cc1nn(C)c(Cl)c1NC(=O)OCc1ccc(Cl)cc1Cl,-5,?,23382*,-6
COc1ccccc1-c1nnc2sc(COc3ccccc3)nn12,-12,8,20024*,11
COc1ccc(C(=O)Nc2cccc3cccnc23)cc1OC,-1,0,23720*,-4
O=C(c1cc(C2CC2)nc2ccccc12)N1N=C(C(F)F)CC1(O)C(F)F (centres undefined),-10,3,18689*,2

# Source: PubChem BioAssay
